# Measurements published in PubChem BioAssay (EPA / NIEHS).
# “And” between values parts separate entries of the source, which are not always exact repeats. Equal entries are not always repeated. Inconclusive results are not listed. The source made the active and inactive calls. Rule for the calls, unless noted: active = hit-call score of the fitted dose curve at least 0.9, where 1 is the maximum; inactive = score below 0.9.
# Experiments:
# [1] = read-out: Interleukin-8 (IL8), CXCL8 (gene 3576); assay: BSK_MyoF_IL8: BioMAP Diversity Plus: MyoF Assay for Interleukin-8 (IL8) Biomarker Activity (AID 2284261); settings: primary human lung fibroblasts
# In short: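 In this multiplexed primary-cell system, fibroblasts from human lung are treated with chemicals, and IL-8 is detected by ELISA at 24 h, with DMSO serving as the negative reference.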
# Decorin, DCN (gene 1634) = assay: BSK_MyoF_Decorin: BioMAP Diversity Plus: MyoF Assay for Decorin Biomarker Activity (AID 2284265); settings: primary human lung fibroblasts
# In short: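 Lung fibroblast cultures, 24 h chemical exposure. Decorin by ELISA, positive fitting direction, DMSO baseline.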
# [2] = BSK_MyoF_SRB: Viability Assessment in the BioMAP Diversity Plus: MyoF Assay (AID 2284267); settings: primary human lung fibroblasts;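 note: total protein by SRB absorbance in parallel cultures as cytotoxicity measure; cells assessed 24 h after compound addition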
# In short: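 Human lung fibroblasts dosed with chemical and assessed 24 h later for overt cytotoxicity in parallel cultures. Total protein quantified by sulforhodamine B staining (0.1% SRB after 10% TCA fixation), read at 560 nm, analysed in positive direction versus DMSO baseline.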
# [3] = read-out: Matrix Metallopeptidase 1 (MMP1), MMP1 (gene 4312); assay: BSK_MyoF_MMP1: BioMAP Diversity Plus: MyoF Assay for Matrix Metallopeptidase 1 (MMP1) Biomarker Activity (AID 2284268); settings: primary human lung fibroblasts
# In short: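 MMP1 measured by ELISA 24 h after dosing primary human lung fibroblasts; cytotoxicity checked in parallel cultures by sulforhodamine B total-protein staining read at 560 nm.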
# [4] = CCTE_Shafer_MEA_dev_firing_rate_mean: CCTE's Neural Network Formation Assay for Mean Firing Rate, Shafer Lab (AID 2284031);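 for AC50: curve fitted for loss of firing so AC50 reflects decreased mean firing rate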
# In short: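 Primary rat cortical neurons on 48-well, 16-electrode MEAs (PEI-coated, laminin at plating), exposed from day 0 with compound renewed at DIV 5 and 9. Spikes recorded DIV 5, 7, 9, 12; well-mean firing rate collapsed to trapezoidal AUC, loss-of-signal vs DMSO.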
# [5] = CCTE_Shafer_MEA_dev_per_burst_spike_percent: CCTE's Neural Network Formation Assay for Percent of Spikes in a Burst, Shafer Lab (AID 2284032);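 for AC50: fitted as a decrease in burst spike percentage below DMSO baseline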
# In short: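 Rat primary cortical neurons on 16-electrode MEA wells, dosed from plating day 0 for 12 days with renewal on DIV 5 and 9; spikes-in-bursts percentage averaged over bursting electrodes, collapsed as AUC across days 5, 7, 9, 12; loss direction versus DMSO.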
# [6] = CCTE_Shafer_MEA_dev_active_electrodes_number: CCTE's Neural Network Formation Assay for Number of Active Electrodes, Shafer Lab (AID 2284040; active = hit-call score of the fitted dose curve at least 0.9, where 1 is the maximum;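 for AC50: potency for loss of active electrodes versus DMSO so lower counts are hits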)
# In short: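 Rat cortical primary cultures, 1.5 x 10^5 cells/well, PEI-coated MEA, laminin drop. Continuous exposure DIV 0–12; full media/compound change DIV 5, 9. Readout: electrodes with mean firing ≥5 spikes/min; AUC across days; loss vs DMSO.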
# [7] = CCTE_Shafer_MEA_dev_burst_rate: CCTE's Neural Network Formation Assay for Burst Rate, Shafer Lab (AID 2284042);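 for AC50: potency for loss of burst rate below DMSO control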
# In short: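 Exposure ran continuously over 12 days of network development in rat cortical cultures, with compound refreshed during full media changes on DIV 5 and 9. Single-electrode bursts per recording time, well-mean over active electrodes, trapezoidal AUC across days 5–12, fitted downward relative to DMSO.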
# [8] = CCTE_Shafer_MEA_dev_per_burst_interspike_interval: CCTE's Neural Network Formation Assay for Burst Interspike Interval, Shafer Lab (AID 2284044);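 note: mean spike spacing inside bursts as AUC over recordings on days 5 7 9 12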;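 for AC50: potency for a decrease of within-burst interspike interval below DMSO level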
# In short: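 Developmental network-formation MEA in primary rat cortical cultures with exposure spanning days 0–12. Within-burst ISI is averaged per well and integrated across recording days by area under the curve, with DMSO as negative control baseline.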
# [9] = CCTE_Shafer_MEA_dev_burst_duration_mean: CCTE's Neural Network Formation Assay for Mean Burst Duration, Shafer Lab (AID 2284045);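 for AC50: curve fitted for loss meaning shorter burst duration than DMSO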
# In short: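 Read-out: average first-to-last-spike interval within single-electrode bursts, averaged over bursting electrodes per well, then summarised as area under the curve across days 5, 7, 9 and 12. Developing rat cortical networks were exposed from day 0.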
# [10] = CCTE_Shafer_MEA_dev_interburst_interval_mean: CCTE's Neural Network Formation Assay for Mean Interburst Interval, Shafer Lab (AID 2284046);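 note: well-mean interburst interval of bursting electrodes as AUC over four recording days; curve fitted for decrease in interburst interval relative to DMSO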
# In short: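 Primary rat cortical neurons on PEI-coated 48-well MEA plates (laminin added with cells at plating) (16 electrodes/well), exposed from plating day 0 with renewal at DIV 5 and 9. Mean inter-burst interval averaged over bursting electrodes, AUC across days 5, 7, 9, 12; DMSO baseline.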
# [11] = CCTE_Shafer_MEA_dev_inter_network_spike_interval_mean: CCTE's Neural Network Formation Assay for Mean Inter-network Spike Interval, Shafer Lab (AID 2284047);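 for AC50: potency for a decrease in mean inter-network spike interval below DMSO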
# In short: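 Mean time between consecutive network-spike peaks, recorded extracellularly (adaptive spike detection) on DIV 5, 7, 9 and 12, summarized as trapezoidal AUC. Rat cortical cultures on MEAs dosed continuously days 0–12, re-dosed at feeds; loss-of-signal fit relative to DMSO.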
# [12] = CCTE_Shafer_MEA_dev_network_spike_number: CCTE's Neural Network Formation Assay for Number of Network Spikes, Shafer Lab (AID 2284048);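 note: synchronized bursts across electrodes counted on days 5 7 9 12 and integrated as AUC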;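 for AC50: fit as a loss of signal meaning fewer network spikes than DMSO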
# In short: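 Developing networks of primary rat cortical neurons are treated over 12 days starting at plating, with media and compound fully replaced on DIV 5 and 9. Network spike counts from four recording days are integrated as trapezoidal AUC.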
# [13] = CCTE_Shafer_MEA_dev_network_spike_peak: CCTE's Neural Network Formation Assay for Mean Number of Electrodes in Network Spike, Shafer Lab (AID 2284049);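 for AC50: fitted for loss of signal meaning fewer electrodes in network spikes than DMSO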
# In short: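 Rat cortical primary culture, 1.5 x 10^5 cells/well, 48-well MEA (16 electrodes/well). Dosing day 0 through DIV 12, full media/compound exchange DIV 5, 9. AxIS adaptive spike detection; AUC over days 5/7/9/12; loss-of-signal vs DMSO.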
# [14] = CCTE_Shafer_MEA_dev_spike_duration_mean: CCTE's Neural Network Formation Assay for Mean Spike Duration, Shafer Lab (AID 2284051);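 note: mean network spike duration pooled as area under curve over DIV 5 to 12 recordings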;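 for AC50: potency for a decrease in mean network spike duration versus DMSO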
# In short: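 Spontaneous activity was recorded on days 5, 7, 9 and 12 from rat cortical cultures grown on microelectrode arrays and dosed continuously from day 0, with media and compound renewed after the DIV 5 and 9 recordings. Network-spike duration was collapsed by area under the curve.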
# [15] = CCTE_Shafer_MEA_dev_network_spike_duration_std: CCTE's Neural Network Formation Assay for Standard Deviation of Network Spike Duration, Shafer Lab (AID 2284052);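 note: hits are decreases in network spike duration SD versus DMSO vehicle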
# In short: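 Network spike duration variability was collapsed across recordings on days 5, 7, 9 and 12 by trapezoidal area-under-curve and fitted downward against DMSO. Cultures were rat cortical neurons on PEI-coated MEA plates, dosed continuously from plating, refed with compound DIV 5/9.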
# [16] = CCTE_Shafer_MEA_dev_per_network_spike_spike_number_mean: CCTE's Neural Network Formation Assay for Mean Number of Spikes in a Network Spike, Shafer Lab (AID 2284053);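 for AC50: fitted as decrease in spikes per network spike relative to DMSO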
# In short: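 Mean spike count within each network spike, taken in a 0.05 s window at its peak, was recorded on days 5, 7, 9 and 12 and integrated as trapezoidal area under the curve. Rat cortical cultures on MEA plates received continuous compound from day 0, refreshed at medium changes on DIV 5 and 9.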
# [17] = CCTE_Shafer_MEA_dev_per_network_spike_spike_percent: CCTE's Neural Network Formation Assay for Percent of Spikes in a Network Spike, Shafer Lab (AID 2284054)
# In short: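 Rat primary cortical cultures, 1.5 x 10^5 cells/well on MEA. Continuous compound exposure d0–12, medium/compound renewed DIV 5, 9. Network-spike spike % (0.05 s peak window), AUC over 4 recordings, DMSO baseline.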
# [18] = CCTE_Shafer_MEA_dev_LDH: CCTE's Lactate Dehydrogenase Assay for Cytotoxicity in the Neural Network Formation Assay, Shafer Lab (AID 2284068; active = hit-call score of the fitted dose curve at least 0.9, where 1 is the maximum;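 note: exposure for twelve days from plating with re-dosing on DIV 5 and 9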)
# In short: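 Primary rat cortical neurons were cultured on PEI-coated MEA plates and exposed from plating through day 12, with compound renewed at medium changes on DIV 5 and 9. LDH activity was read spectrophotometrically; loss of signal versus DMSO indicates reduced viability.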
# [19] = CCTE_Shafer_MEA_dev_AB: CCTE's Alamar Blue Assay for Cytotoxicity in the Neural Network Formation Assay, Shafer Lab (AID 2284083; active = hit-call score of the fitted dose curve at least 0.9, where 1 is the maximum;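 note: resazurin reduction fluorescence as viability of cultured neurons; twelve days of exposure from plating with re-dosing on DIV 5 and 9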)
# In short: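 Resazurin fluorescence, relative to DMSO, gauges viability after twelve days of exposure that began at plating of rat cortical neurons (1.5 x 10^5 cells/well, 48-well MEA); treatment renewed with full medium exchange on DIV 5 and 9.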
smiles,measurement,setting,value
OC(C(F)(F)F)(C(F)(F)F)C(O)(C(F)(F)F)C(F)(F)F,outcome,[1],inactive
same,AC50,"Decorin, DCN (gene 1634)",30 µM (active) and 46.7 µM (active)
same,AC50,[2],36.7 µM (active) and 37.8 µM (active)
same,AC50,[3],48.4 µM (active) and 47.9 µM (active)
CN(C)CCC(c1ccc(Cl)cc1)c1ccccn1 (stereo not given),outcome,[4],inactive
same,outcome,[5],inactive
same,outcome,[6],inactive
same,outcome,[7],inactive
same,outcome,[8],inactive
same,outcome,[9],inactive
same,outcome,[10],inactive
same,outcome,[11],inactive
same,outcome,[12],inactive
same,outcome,[13],inactive
same,outcome,[14],inactive
same,outcome,[15],inactive
same,outcome,[16],inactive
same,outcome,[17],inactive
same,outcome,[18],inactive
same,outcome,[19],inactive
same,outcome,[1],inactive
same,outcome,"Decorin, DCN (gene 1634)",inactive
same,outcome,[2],inactive
same,outcome,[3],inactive
CCCCCCCCCCC1CO1 (stereo not given),outcome,[1],inactive
same,AC50,"Decorin, DCN (gene 1634)",24.7 µM (active)
same,AC50,[2],35.2 µM (active)
same,AC50,[3],3.97 µM (active)
COc1ccc2cc3[n+](cc2c1OC)CCc1cc2c(cc1-3)OCO2,AC50,[4],106 nM (active)
same,AC50,[5],145 nM (active)
same,AC50,[6],161 nM (active)
same,AC50,[7],92.8 nM (active)
same,AC50,[8],381 nM (active)
same,AC50,[9],291 nM (active)
same,AC50,[10],287 nM (active)
same,AC50,[11],236 nM (active)
same,AC50,[12],79.8 nM (active)
same,AC50,[13],156 nM (active)
same,AC50,[14],130 nM (active)
same,AC50,[15],97.4 nM (active)
same,AC50,[16],109 nM (active)
same,AC50,[17],117 nM (active)
same,AC50,[18],88.1 nM (active)
same,AC50,[19],450 nM (active)
CNCCC(Oc1ccc(C(F)(F)F)cc1)c1ccccc1 (stereo not given),AC50,[4],1870 nM (active)
same,AC50,[5],4190 nM (active)
same,AC50,[6],2550 nM (active)
same,AC50,[7],2770 nM (active)
same,AC50,[8],3140 nM (active)
same,AC50,[9],2810 nM (active)
same,AC50,[10],4180 nM (active)
same,AC50,[11],1400 nM (active)
same,outcome,[12],inactive
same,AC50,[13],2800 nM (active)
same,AC50,[14],1880 nM (active)
same,AC50,[15],2010 nM (active)
same,AC50,[16],1070 nM (active)
same,AC50,[17],7650 nM (active)
same,AC50,[18],2080 nM (active)
same,AC50,[19],5000 nM (active)
